In PubChem BioAssay:

How the values were obtained:
[1] = tested on: Human papillomavirus type 1a protein E7 (residues 44-93); assay: HPV1a E7 fragment binders on microarrays, primary screen, biochemical, small-molecule microarray, residues 44-93, 635 nm fluorescence (AID 1108); conditions: small-molecule microarray binding, fluorescence 635 nm; higher = more signal;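 further: E7 fragment applied at 1 µg/mL in TBST for 1 h at 4 C; score combines spot fluorescence with its signal to noise ratio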
[2] = modulators of HCV replicon luciferase signal, primary screen, HCV replication inhibitor project, Huh7 cells, luciferase reporter (AID 1109); conditions: 48 h, higher = more signal;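 further: huh7 hepatoma cells harbouring a luciferase neomycin HCV replicon reporter; luciferase luminescence as measure of HCV replicon replication; test concentration not given here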
[3] = target: Left-right determination factor 2 (Homo sapiens) (UniProt O00292); assay: LEFTY2 binders on small-molecule microarrays, primary screen, biochemical, small-molecule microarray, 635 nm fluorescence scan (AID 1110); conditions: LEFTY2 binding, higher = more signal
Left-right determination factor 2 (Homo sapiens), sequence (O00292 whole entry, looked up): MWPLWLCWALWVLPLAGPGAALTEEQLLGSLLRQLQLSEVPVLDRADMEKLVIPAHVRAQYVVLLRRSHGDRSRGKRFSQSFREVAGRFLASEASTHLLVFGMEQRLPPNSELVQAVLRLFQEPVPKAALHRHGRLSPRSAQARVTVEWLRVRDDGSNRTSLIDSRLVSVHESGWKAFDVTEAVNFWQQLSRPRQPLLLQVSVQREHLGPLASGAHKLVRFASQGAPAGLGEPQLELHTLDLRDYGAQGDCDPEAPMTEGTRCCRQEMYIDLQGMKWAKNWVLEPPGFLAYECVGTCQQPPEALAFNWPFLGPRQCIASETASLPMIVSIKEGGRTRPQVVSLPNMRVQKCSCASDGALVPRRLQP

[4] = target: Calmodulin-1 (Homo sapiens) (UniProt P0DP23); assay: CALM1 binders on microarrays, EGTA buffer, profiling panel, biochemical, small-molecule microarray, Cy5-labelled CALM1 (AID 1111); conditions: Cy5-CALM1 binding fluorescence, higher = more signal;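 further: labelled calmodulin applied in Tris saline Tween buffer holding calcium plus EGTA and DTT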
[5] = target: Calmodulin-1 (Homo sapiens) (UniProt P0DP23); assay: calcium-bound CALM1 binders on microarrays, profiling panel, artefact control for SMM control-protein annotation, biochemical, small-molecule microarray, Cy5-labelled CALM1, plus calcium (AID 1112); conditions: Cy5-CALM1 binding fluorescence, higher = more signal;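 further: score merges spot fluorescence with signal to noise from triplicate slides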
[6] = small-molecule microarray binders of probe aWnt5a, primary screen, biochemical, biotinylated probe, 635/667 nm fluorescence (AID 1113); conditions: higher = more signal;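 further: score merges 667 nm fluorescence intensity with signal-to-noise per printed feature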
[7] = small-molecule microarray binders of probe aShh, primary screen, biochemical, biotinylated probe, 635/667 nm fluorescence (AID 1114); conditions: higher = more signal;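 further: probe is biotin-labelled aShh protein from a stem cell growth factor screen; measures binding of labelled protein to compounds printed on the slide; score merges feature fluorescence at 667 nm with signal-to-noise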
[8] = small-molecule microarray binders of probe aNog, primary screen, biochemical, biotinylated probe, 635/667 nm fluorescence (AID 1115); conditions: higher = more signal;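 further: probe is biotinylated aNog protein used at 0.15 µg/mL for 1 h at 4 C; z-score combines 667 nm fluorescence of each spot with its signal to noise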
[9] = target: Torsin-1A-interacting protein 1 (Homo sapiens) (UniProt Q5JTV8); assay: LAP1 binders from COS7 cell lysate, primary screen, small-molecule microarray, 635/667 nm fluorescence (AID 1116); conditions: COS7-hLAP1 lysate binding, 635 nm fluorescence, higher = more signal
Torsin-1A-interacting protein 1 (Homo sapiens), sequence (Q5JTV8 whole entry, looked up): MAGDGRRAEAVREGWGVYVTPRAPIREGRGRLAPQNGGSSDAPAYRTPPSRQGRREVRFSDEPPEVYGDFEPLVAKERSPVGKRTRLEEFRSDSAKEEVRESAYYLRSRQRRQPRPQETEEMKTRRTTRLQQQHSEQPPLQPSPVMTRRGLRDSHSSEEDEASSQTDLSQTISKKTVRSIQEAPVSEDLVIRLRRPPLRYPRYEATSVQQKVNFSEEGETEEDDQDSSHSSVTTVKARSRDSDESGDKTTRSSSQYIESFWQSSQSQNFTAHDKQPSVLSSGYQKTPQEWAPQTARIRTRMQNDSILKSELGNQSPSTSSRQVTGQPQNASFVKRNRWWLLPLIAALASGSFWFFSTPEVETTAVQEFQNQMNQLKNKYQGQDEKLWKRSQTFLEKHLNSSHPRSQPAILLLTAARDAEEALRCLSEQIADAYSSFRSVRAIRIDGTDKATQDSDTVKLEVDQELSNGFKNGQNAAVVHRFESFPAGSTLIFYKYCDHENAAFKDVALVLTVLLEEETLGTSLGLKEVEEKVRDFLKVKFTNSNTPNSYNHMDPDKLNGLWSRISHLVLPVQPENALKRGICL

[10] = target: Alpha-bungarotoxin (Bungarus multicinctus) (UniProt P60615); assay: alpha-bungarotoxin binders on microarray, profiling panel, artefact control for SMM control protein annotation, biochemical, small-molecule microarray, Alexa647 label, 635/667 nm fluorescence (AID 1117); conditions: alpha-BTX-A647 binding fluorescence, higher = more signal
Alpha-bungarotoxin (Bungarus multicinctus), sequence (P60615 whole entry, looked up): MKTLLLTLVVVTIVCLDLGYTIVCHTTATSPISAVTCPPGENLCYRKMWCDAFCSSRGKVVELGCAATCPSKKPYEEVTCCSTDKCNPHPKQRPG

| Structure (SMILES) | composite z-score [1] | z-score [2] | composite z-score [3] | composite z-score [4] | composite z-score [5] | composite z-score [6] | composite z-score [7] | composite z-score [8] | composite z-score [9] | composite z-score [10] |
| --- | --- | --- | --- | --- | --- | --- | --- | --- | --- | --- |
| COc1ccc(O[C@H]2C=C[C@@H](c3ccccc3)O[C@@H]2CO)cc1 | -0.438 | 0.231 | 0.213 | -0.329 | -0.643 | -0.148 | 0.0278 | 0.041 | 0.171 | 0.441 |
| CC(CCN1CCCCc2nc(C)c(C)cc21)=NOC[C@@H](O)[C@H]1O[C@@H]2OC(C)(C)O[C@@H]2[C@H]1O | -0.902 | 0.0388 | 1.39 | -0.554 | -1.3 | -0.124 | -0.0626 | 0.0254 | -0.219 | 0.969 |
| CCC1=NOC(CCC2CC(OC(=O)NCc3cccc4c3OCO4)CC3(CCCC(COC(=O)NCCc4ccc(Cl)cc4)O3)O2)C1 (stereo not given) | 0.916 | -0.0374 | 0.304 | -0.257 | -0.532 | -0.142 | -0.16 | -0.402 | -0.342 | -0.148 |
| C#CCCCON=C1C[C@@H](O)[C@@H](O)[C@@H]2[C@@H]3C(=O)N([C@@H](C)c4ccccc4)C(=O)[C@@H]3CC[C@@H]12 | -0.31 | 1.14 | 0.201 | -0.172 | -0.274 | -0.166 | -0.0553 | 0.167 | -0.512 | 0.46 |
| CCN1C(=O)[C@H]2[C@H]3[C@H](O)[C@H](O)CC(=NNC(=O)OCc4ccccc4)[C@@H]3CC[C@H]2C1=O | -0.577 | 0.232 | -0.0089 | -0.0328 | -0.285 | -0.0405 | -0.0463 | -0.0879 | -0.399 | 0.645 |
| COc1ccc(OC[C@H]2CN3[C@@H](CC[C@@H](C)[C@@H]3c3ccc(Br)cc3)C(=O)O2)cc1 | 0.191 | -0.757 | 0.579 | -0.146 | -0.855 | -0.176 | -0.221 | 0.0121 | 0.5 | 0.641 |
| COC(=O)CC=C1c2ccccc2[C@H](OC)[C@H]1C | -0.887 | -0.154 | 0.398 | -0.452 | -0.746 | -0.0981 | -0.138 | -0.172 | -0.035 | -0.545 |
| O=C1CCCC=C1C(O)COCc1ccccc1 (stereo not given) | -1.61 | -0.45 | -0.0061 | -0.0384 | -1.3 | 0.026 | -0.269 | -0.172 | 0.381 | 0.032 |
| CCN1C(=O)[C@H]2[C@H]3[C@H](O)[C@H](O)CC(=NOCC=C(C)CCC=C(C)C)[C@@H]3CC[C@H]2C1=O | 0.57 | -0.44 | 1.29 | -1.09 | -0.347 | -0.087 | -0.282 | -0.158 | 0.0411 | 0.791 |
| CCN1C(=O)[C@H]2[C@@H]3C(=CC[C@H]2C1=O)C(=O)[C@H]1O[C@H]1[C@H]3O | 0.53 | -5.32 | 0.705 | -0.575 | -1.4 | 0.0559 | -0.138 | -0.144 | 0.282 | 0.0607 |
| Cc1cc2c(nc1C)CCCCN2CC(O)CN1CCCc2nc(-c3ccc(Br)cc3)ccc21 (stereo not given) | 0.599 | -0.116 | 0.615 | 0.114 | -0.823 | 0.093 | 0.304 | 0.17 | 0.404 | 0.888 |
| CC(=O)OC[C@H]1O[C@H](C#CCC2CCCCC2)C=C[C@@H]1OC(C)=O | 1.12 | -2.57 | 0.992 | 0.235 | -0.26 | -0.154 | 0.194 | 0.129 | 0.471 | 0.36 |
| C[C@@H]1CC[C@H]2C(=O)N3[C@@H](CC[C@@H](C)[C@@H]3c3ccc(Br)cc3)C(=O)N2[C@H]1c1ccc(Br)cc1 | -0.0146 | -1.82 | 0.31 | -0.209 | -0.188 | -0.105 | -0.138 | -0.113 | 0.08 | 0.371 |
| COc1cccc([C@H](O)Cn2cc(-c3ccc(CON=C(C)C)cc3)nn2)c1 | -1.42 | -0.657 | 0.323 | -0.851 | -0.679 | 0.123 | -0.229 | -0.172 | 0.56 | -0.713 |
| COc1ccc(COC(=O)NN=C2C[C@@H](O)[C@@H](O)[C@@H]3[C@@H]4C(=O)N(Cc5ccc6c(c5)OCO6)C(=O)[C@@H]4CC[C@H]23)cc1 | -0.433 | -0.191 | -0.34 | -0.704 | -0.276 | 0.0438 | 0.0121 | 0.788 | 0.0406 | 0.164 |
| C[C@@H]1CC[C@H]2C(=O)O[C@@H](CN=[N+]=[N-])CN2[C@H]1c1ccc(Br)cc1 | 1.23 | -4.98 | 0.672 | 0.169 | -0.425 | -0.262 | -0.32 | -0.571 | 0.0942 | 0.601 |
| CC(=O)OC[C@H]1O[C@H](CC=NOC[C@@H](O)COCc2ccco2)C=C[C@@H]1OC(C)=O | -0.646 | 0.586 | 0.898 | -1.18 | -2.22 | -0.102 | -0.356 | -0.498 | 1.58 | -0.663 |

| Structure (SMILES) | composite z-score [1] | z-score [2] | composite z-score [3] | composite z-score [4] | composite z-score [5] | composite z-score [6] | composite z-score [7] | composite z-score [8] | composite z-score [9] | composite z-score [10] |
| --- | --- | --- | --- | --- | --- | --- | --- | --- | --- | --- |
| CC(CCN1CCCc2nc(C)c(C)cc21)=NO[C@@H](C)c1cn([C@H](CO)Cc2ccccc2)nn1 | 0.425 | -0.0976 | 0.67 | -0.168 | -0.671 | -0.0199 | 0.0952 | 0.139 | 0.527 | 0.117 |
| C[C@]12CCC3c4ccc(OCC5CO5)cc4CCC3C1CC[C@@H]2O (stereo not given in full) | 0.629 | -2.71 | 0.242 | 0.964 | 0.285 | -0.0346 | 0.0062 | 0.316 | 0.542 | 1.59 |
| Cc1ccc(S(=O)(=O)N[C@@H]2COC(=O)CC=C[C@@H](C)[C@H](NS(=O)(=O)c3ccc(C)cc3)COC(=O)[C@H](C)NC(=O)CC=C[C@H]2C)cc1 | -1.64 | 0.311 | 0.846 | -0.683 | -0.951 | -0.194 | -0.221 | 0.122 | -0.123 | -0.621 |
| CC(=O)OC[C@H]1O[C@H](C#CCCc2ccccc2)C=C[C@@H]1OC(C)=O | -0.515 | -1.12 | 0.751 | -0.288 | -0.715 | -0.0721 | 0.0204 | 0.0658 | 0.128 | 1.53 |
| COc1ccc(O[C@H]2C=C[C@@H](c3ccccc3)O[C@@H]2CON=C2c3cc(OC)ccc3O[C@H](c3cccc(OC)c3)[C@H]2O)cc1 | -0.382 | -1.78 | 0.804 | -0.0756 | 0.335 | -0.0735 | 0.296 | -0.106 | 0.399 | 0.328 |
| COC(=O)[C@@H]1CC[C@H](C)[C@@H](c2ccc(C)cc2)N1C(=O)c1ccc(C=NO[C@@H](C)c2cc(-c3c(C)cc(C)cc3C)no2)cc1 | 1.04 | -0.542 | 0.45 | 0.0785 | -0.37 | -0.0236 | -0.141 | 0.0373 | 0.722 | 0.208 |
| COC(=O)[C@@H]1CC[C@H](C)[C@@H](c2ccc(Br)cc2)N1C[C@@H](O)CN=[N+]=[N-] | 0.29 | -0.779 | 0.445 | -0.178 | -0.437 | -0.0403 | 0.0494 | -0.0103 | 0.289 | -0.291 |
| CCOC(=O)NN=C1C[C@@H](O)[C@@H](O)[C@@H]2[C@@H]3C(=O)N(CC)C(=O)[C@@H]3CC[C@H]12 | -0.307 | 0.276 | 0.346 | -0.317 | -0.325 | -0.176 | -0.0813 | -0.244 | 0.0626 | -0.113 |
| C=CC[C@@H]1C=C[C@H](Oc2ccc(C)cc2)[C@@H](COC(=O)NCc2cccc3ccccc23)O1 | 0.286 | -2.78 | 0.129 | -0.716 | -0.547 | -0.0271 | -0.0793 | -0.0496 | 0.0431 | -0.212 |
| O=C1C[C@@H](O)[C@@H](O)[C@@H]2[C@@H]3C(=O)N(Cc4ccccc4)C(=O)[C@@H]3CC[C@H]12 | -0.234 | -0.0156 | 0.804 | 0.0302 | -0.344 | -0.0869 | -0.138 | 0.0369 | 0.432 | 0.848 |
| CCOC(=O)[C@H](CC(C)C)NC(=O)CCC1CC(OC(=O)NCc2ccc3c(c2)OCO3)CC2(CCCC(COC(=O)NCCOC)O2)O1 (stereo not given in full) | 0.522 | -0.322 | 0.249 | 0.221 | -0.491 | -0.0792 | -0.2 | -0.0615 | 0.956 | 1.05 |
| CC(CCN1CCCc2nc(C)c(C)cc21)=NOC[C@@H](O)COCc1ccco1 | -2.03 | -0.62 | 1.73 | 0.264 | -2.31 | 0.937 | 2.26 | 1.75 | 2.57 | 1.94 |
| COC(=O)[C@H](C)NC(=O)CCC1CC(OC(=O)NCCc2ccc(F)cc2)CC2(CCCC(COC(=O)NCC3CCCCC3)O2)O1 (stereo not given in full) | 1.39 | -1.34 | 0.573 | 0.71 | -0.039 | -0.1 | 0.0469 | 0.144 | 0.774 | 0.382 |
| CO[C@H]1COC(=O)[C@H](C)COC(=O)[C@@H](OCc2ccccc2)C=C[C@@H]1C | -0.0848 | -0.0886 | 0.328 | -0.46 | -0.726 | -0.123 | -0.0769 | -0.379 | -0.149 | -0.281 |
| CC(CCN1CCCCc2nc(C)c(C)cc21)=NO[C@@H](C)c1cc(-c2c(C)cc(C)cc2C)no1 | -0.384 | -1.56 | -0.747 | -0.901 | -0.891 | -0.152 | -0.221 | -0.298 | 0.0623 | -0.664 |
| CO[C@H]1COC(=O)CC=C[C@@H](C)COC(=O)[C@H]2CCCN2C(=O)CC=C[C@H]1C | -0.858 | -0.0849 | 1.48 | -1.05 | -1.72 | -0.0721 | 0.684 | -0.542 | 1.03 | -1.25 |
| CC(CCC(=O)OC[C@H]1O[C@H](C#Cc2ccccc2)C=C[C@@H]1Oc1ccc(C)cc1)=NOC(C)CN1CCCc2nc(C)c(C)cc21 (stereo not given in full) | 1.21 | -0.456 | 0.447 | 0.687 | -0.0954 | -0.0944 | -0.0146 | 0.125 | 0.132 | 0.898 |
